Rows were chosen to be rich in hits. Some 3.3% of all compounds tested hit in one or more screens of this group.
AmpC inh detg = blocks E. coli AmpC beta-lactamase in detergent assay; AmpC hydrolysis of nitrocefin, absorbance 480 nm, 0.01% Triton; 0.041% of 370,000 active; Potency, µM (titrated, usually from 114 µM), for the others: at the highest dose activity change, negative = inhibition, actives largely listed as inhibitors;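 also: 0% = no-compound wells and -100% = no-enzyme wells; nearly all actives have a fitted effect of over 25% in size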
Target sequence (P00811 whole entry, looked up): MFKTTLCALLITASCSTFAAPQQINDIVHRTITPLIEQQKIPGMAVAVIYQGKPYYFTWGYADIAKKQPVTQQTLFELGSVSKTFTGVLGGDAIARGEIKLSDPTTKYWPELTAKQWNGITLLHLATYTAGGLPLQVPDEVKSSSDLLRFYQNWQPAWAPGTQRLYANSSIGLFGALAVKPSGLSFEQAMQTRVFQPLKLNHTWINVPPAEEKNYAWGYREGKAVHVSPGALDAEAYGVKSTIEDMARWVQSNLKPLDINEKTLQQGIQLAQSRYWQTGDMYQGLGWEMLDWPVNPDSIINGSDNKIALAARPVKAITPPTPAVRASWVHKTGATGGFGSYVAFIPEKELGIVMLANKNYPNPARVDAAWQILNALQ
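AmpC (5.3 nM in the dispensed reagent) in 20 mM phosphate pH 7.0 with 0.01% (detergent screen) or 0.0001% Triton X-100 was preincubated with compounds for 15 min at room temperature. Nitrocefin was then added from an 800 uM solution, and hydrolysis was followed at 480 nm.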
AmpC no deterg = AmpC beta-lactamase inhibition without detergent. P00811. AmpC nitrocefin hydrolysis, absorbance 480 nm, 0.0001% Triton. Potency, µM (highest dose often 57.1 µM), for the others: top-dose activity change, negative = inhibition, hits mostly inhibitors. 0.52% of 330,000 active. AID 485341;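 also: plate controls were no compound for no effect and no enzyme for full effect; nearly all actives have a fitted effect of over 20% in size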
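AmpC (5.3 nM in the dispensed reagent) in 20 mM phosphate pH 7.0 with 0.01% (detergent screen) or 0.0001% Triton X-100 was preincubated with compounds for 15 min at room temperature. Nitrocefin was then added from an 800 uM solution, and hydrolysis was followed at 480 nm.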
Sm TGR inh = inhibitors of Schistosoma mansoni thioredoxin glutathione reductase; purified TGR, DTNB reduction, TNB absorbance 405 nm; 3% of 360,000 active; Q962Y6; Potency, µM (doses to about 114 µM), for inactives: top-dose activity change, negative = inhibition, hits mostly inhibitors; also: nearly all actives have a fitted effect of over 60% in size
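First, TGR (20 nM dispensed) and NADPH were mixed with compound. Second, a 15 min room-temperature incubation followed. Third, further NADPH and then DTNB were added to start the reaction. Finally, TNB absorbance was monitored kinetically.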
Starred values were filed as active, the others as inactive; ? = inconclusive; nt = not tested or not shown; [ ] = remark or other dose. Calls follow the shape of the dose curve; as a rule, active = well fitted curve in the direction sought with a large enough effect; inconclusive = small, poorly fitted or top-dose-only effect, or another doubt; inactive = no such curve, though single readings can be large; an effect the other way counts as inactive or inconclusive. Unless noted, % is scaled to controls: 0 for no effect and ±100 for the full control effect; potency is read from the fitted curve at half-maximal effect.

SMILES	AmpC inh detg	AmpC no deterg	Sm TGR inh
COc1ccccc1CNC(=O)Cc1c(C)c2c(cc(C)c3c(C)coc32)oc1=O	-2%	nt	-4%
COc1ccccc1CNC(=O)C(=O)NCC(c1ccco1)S(=O)(=O)c1ccc(C)cc1 (configuration not stated)	-1%	nt	-26%
O=C(c1ccc2c(c1)N(Cc1ccccc1F)C(=O)c1ccccc1S2(=O)=O)N1CCN(c2ccccn2)CC1	-7%	nt	1%
Cc1ccc(N2C(=O)NC(=O)/C(=C\c3cc(C)n(-c4ccc(C(=O)O)cc4)c3C)C2=O)cc1	-9%	-21%	?
Cc1ccc(OCC(=O)O/N=C(\N)c2ccncc2)c(C)c1	-20%	1%	-2%
Cc1cc(Sc2ncnc(N)c2[N+](=O)[O-])ncn1	-10%	-31%	0.89µM*
CCCNCCC(c1ccco1)c1ccccc1OC (configuration not stated)	?	6%	-8%
Cc1ccc(/C=C/C(=O)NCCc2c[nH]c3ccccc23)o1	-6%	-15%	14µM*
COc1cccc(N2CCN(C(=O)Cn3nc(C)n4c(cc5c(OC)cccc54)c3=O)CC2)c1	-8%	nt	7%
COc1ccc(C)cc1NC(=O)c1noc2c1CSc1ccccc1-2	-2%	nt	9%
Cc1cccc(C)c1NC(=O)CSc1nccn1C	-2%	nt	-2%
COc1cc(C2c3c(n[nH]c3C)C(=O)N2c2ccc(Br)cc2)ccc1O (configuration not stated)	-16%	-32%	4.5µM*
Cc1ccc(CCNC(=O)CCSCc2ccccc2Cl)cc1	-5%	nt	-6%
CCSc1ncc(Cl)c(C(=O)N(Cc2ccc(N(C)C)cc2)Cc2ccco2)n1	2%	nt	2%
Oc1c(C(c2ccc(Cl)cc2)N2CCC3(CC2)OCCO3)sc2nc(-c3ccco3)nn12 (configuration not stated)	2%	nt	4%
CC1(C)Oc2ccc3ccc(=O)oc3c2[C@H](O)[C@H]1O	2%	-3%	1%
O=C(COc1ccc(F)cc1)Nc1nccs1	-11%	-12%	0%
O=C(CN1CCOc2ccccc21)NCc1ccco1	-3%	-11%	50µM*
CC(=O)CSc1nc2ccccc2s1	-2%	-21%	-2%
Cc1cccc(Cn2c(C)c(C)c3cc(C(=O)NCc4ccco4)ccc32)c1	6%	nt	7%
Nc1ccc(N2CCN(C(=O)c3cccs3)CC2)cc1	-13%	-17%	-10%
Cc1cccc(NC(=O)CN2C(=O)N/C(=C/c3cc(C)n(-c4ccncc4)c3C)C2=O)c1	-5%	0%	2%
O=C(Cn1ccc2cc(S(=O)(=O)N3CCCCC3)ccc21)NCCc1ccccc1Cl	20%	nt	10%
O=C(Cc1ccc(NC(=O)N2CCSc3ncccc32)cc1)NCCc1ccccc1	-9%	nt	-13%
Cc1ccc(NC2=C(N3CCCCC3)C(=O)c3ccccc3C2=O)cc1	-1%	-14%	13µM*
SMILES	AmpC inh detg	AmpC no deterg	Sm TGR inh
Cc1oc(-c2ccccc2F)nc1CS(=O)CC(=O)NC1CCCC1 (configuration not stated)	-10%	0%	14µM*
Cc1ccc(Cl)cc1NS(=O)(=O)c1cc2c3c(c1)CC(=O)N3CCC2	-7%	nt	7%
O=[N+]([O-])C(=C1Nc2ccccc2N1)C(Cl)=C(Cl)Cl	0%	-29%	3.2µM*
COc1ccc(-c2cn3nc(N4CCCC(C(=O)Nc5ccccc5OC)C4)sc3n2)cc1 (configuration not stated)	15%	nt	3%
Cc1ccc(C(=O)C2=C(O)C(=O)N(Cc3ccco3)C2c2ccc(N(C)C)cc2)o1 (configuration not stated)	2%	-43%	-23%
Cc1ccc(/C=C2\Oc3c(ccc(O)c3CN3CCN(C)CC3)C2=O)cc1	7%	27%	-17%
CCOc1ccccc1NC(=O)Cn1ncc2c(=O)oc3ccc(C)cc3c21	0%	nt	-8%
CCOC(=O)c1cnc(-c2ccccc2)nc1C(F)(F)F	1%	-2%	0%
Cc1cccc(NC(=O)/C(=C\c2ccco2)NC(=O)c2cccs2)c1	-11%	-6%	50µM*
O=C(Cc1ncc(C(F)(F)F)cc1Cl)NCc1cccnc1	-16%	-11%	8%
CCN(Cc1ccccc1)C(=O)CCS(=O)(=O)c1cc(Br)cc2c1N(C(=O)C1CC1)CC2	7%	nt	-13%
COc1ccc(Cn2c(SCc3ccc(C(=O)NC(C)C)cc3)nc3cccnc32)cc1	27%	nt	5%
O=C(COC(=O)c1cc(F)cc(F)c1)NCCCc1ccccc1	-6%	-21%	1%
C#CCOCCOCCOCCNc1nc(N2CCN(C(=O)CCCCCCCCCCNC(=O)[C@H](CCCCN)n3cc(CCO)nn3)CC2)nc(N2CCN(C(=O)CCCCCCCCCCNC(=O)[C@@H]([C@H](C)O)n3cc(C)nn3)CC2)n1	6%	286%	18µM*
COc1ccc2c(C)c(CCC(=O)NCCc3ccccc3OC)c(=O)oc2c1	18%	nt	1%
CCCOc1ccccc1NC(=O)CC1Nc2ccccc2NC1=O (configuration not stated)	-9%	18µM*	-24%
CCOC(=O)C1=C(C)N(c2ccc(OC)cc2)C(=O)/C1=C\c1cccs1	-11%	-12%	-10%
Cc1ccc(S(=O)(=O)ON2C(=O)c3cccc4cccc(c34)C2=O)cc1	?	-15%	-9%
CC(=O)Nc1nc2n(n1)C(c1ccc(Cl)cc1)C=C(C)N2 (configuration not stated)	4%	-17%	14µM*
O=C(COCc1cc(-c2cccs2)on1)Nc1cccc(Cl)c1Cl	19%	nt	8%
O=C1CCN(CCc2ccccc2)CCN1[C@H](CSc1ccccc1)c1ccccc1	-15%	58%	-10%
Cc1ccc(S(=O)(=O)N(Cc2nc(-c3cccc(C)c3)no2)C2CCCCC2)cc1	-8%	nt	1%
CCN(CC(=O)NC(C)(C)C)C(=O)CCl	-10%	-12%	50µM*
COc1ccc(OC)c(NC(=O)CSc2ccnc(=O)[nH]2)c1	5%	nt	-1%
O=C(CC1N=C2c3ccccc3N=C(SCc3cccc(Cl)c3)N2C1=O)NC1CCCCC1 (configuration not stated)	10%	nt	?
SMILES	AmpC inh detg	AmpC no deterg	Sm TGR inh
COc1ccc(N2C(=O)/C(=C\c3ccco3)N=C2SCC(=O)NC(C)C)cc1Cl	-3%	-28%	0%
CCOC(=O)N1CCN(Cc2nc3cc(NC(=O)C(C)C)ccc3n2C(C)C)CC1	15%	nt	1%
CCOC(=O)c1c(C)oc2c(F)c(F)c(F)c(F)c2c1=O	-4%	-32%	32µM*
CCOC(=O)c1sc(NC(=O)CSc2n[nH]c(-c3ccccc3)n2)c(C#N)c1C	-3%	-39%	0%
C=CCNC(=S)NC(=O)c1ccc(C)c(Br)c1	2%	-16%[2.29 µM]	32µM*
Cc1ccc(NC(=O)N2CCN(c3nnc(C)c4c(C)n(-c5ccccc5)nc34)CC2)c(Cl)c1	19%	nt	1%
COc1cccc(/C=C/C(=O)c2ccc3c(c2)OCO3)c1OC	4%	-6%	-19%

Bioassay records: PubChem, National Center for Advancing Translational Sciences (NCATS)
